# PubChem BioAssay (NCATS)
# Records with an inconclusive call do not appear. Activity calls are given as the source filed them. Unless noted, calls follow the shape of the full dose curve.
# Experiments:
# [1] = Cytotoxicity counterscreen for inhibitors of SARS-CoV-2 cell entry (AID 1645845); also: nearly all actives have a fitted effect of over 50% in size
# How it was run: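 Expi293F/hACE2 cells seeded overnight; cpd pin-transferred in DMSO, 1 h preincubation, + media, 48 h 37 C 5% CO2; ATPLite 1step luminescence; normalized to cells and no cells.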
# [2] = Primary qHTS to identify inhibitors of SARS-CoV-2 cell entry (AID 1645846); also: nearly all actives have a fitted effect of over 45% in size; also: potency is read from the fitted curve at half-maximal effect
# How it was run: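 HEK293-ACE2 (Expi293F, stable hACE2), 1500 cells/well, o/n 37C; cpd 23 nL pin, 1 h; MLV-PP w/ SARS-CoV-2-S (Wuhan-Hu-1, Δ19 C-term); 48 h 37C; Bright-Glo luminescence; normalized vs S-PP and bald PP.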
# [3] = biological target: Rap guanine nucleotide exchange factor 3 (Homo sapiens) (UniProt O95398); experiment: Confirmatory qHTS for agonist of cAMP-regulated guanine nucleotide exchange factor 3 (EPAC1) (AID 1645881; active = well fitted curve in the direction sought with a large enough effect; an effect the other way counts as inactive or inconclusive;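 also: EPAC1 catalysed release of BODIPY-GDP from Rap1B seen as fluorescence loss; 100% = effect of cAMP agonist control; nearly all actives have a fitted effect of over 75% in size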)
# [4] = biological target: Rap guanine nucleotide exchange factor 4 (Homo sapiens) (UniProt Q8WZA2); experiment: Confirmatory qHTS for agonist of cAMP-regulated guanine nucleotide exchange factor 4 (EPAC2) (AID 1645884; active = well fitted curve in the direction sought with a large enough effect; an effect the other way counts as inactive or inconclusive;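 also: nucleotide exchange releases bodipy-GDP from Rap1 and this lowers its fluorescence; % is scaled to controls: 0 for no effect and ±100 for the full control effect; nearly all actives have a fitted effect of over 65% in size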)
# [5] = biological target: Rap guanine nucleotide exchange factor 4 (Homo sapiens) (UniProt Q8WZA2); experiment: Confirmatory qHTS for antagonist of cAMP-regulated guanine nucleotide exchange factor 4 (EPAC2) (AID 1645885; active = well fitted curve in the direction sought with a large enough effect; an effect the other way counts as inactive or inconclusive; also: % is scaled to controls: 0 for no effect and ±100 for the full control effect; nearly all actives have a fitted effect of over 25% in size)
# Papain (Carica papaya) = Papain (Carica papaya) (UniProt P00784); experiment: Primary qHTS assay for inhibitors of the protease papain (AID 1645873; active = well fitted curve in the direction sought with a large enough effect; an effect the other way counts as inactive or inconclusive;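 also: papain turnover of Z-FR-AMC read as the AMC fluorescence gain over 10 min; % is scaled to controls: 0 for no effect and ±100 for the full control effect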)
# [6] = biological target: Catechol O-methyltransferase (Homo sapiens) (UniProt P21964); experiment: Confirmatory Screen for Target Class Profiling of Small Molecule Inhibitors of Methyltransferases (AID 1745852); settings: MTase-Glo luminescence, SAH detection, recombinant enzyme; measured here: COMT max response; stronger effect = lower value; as to activity change, negative = inhibition: % is scaled to controls: 0 for no effect and ±100 for the full control effect
# [7] = biological target: Guanidinoacetate N-methyltransferase (Homo sapiens) (UniProt Q14353); experiment: as above; settings: MTase-Glo luminescence, SAH detection, recombinant enzyme; activity change, negative = inhibition: at 57.3 µM (top of the series)
# [8] = biological target: Nicotinamide N-methyltransferase (Homo sapiens) (UniProt P40261); experiment: as above; settings: MTase-Glo luminescence, SAH detection, recombinant enzyme; measured here: NNMT max response; stronger effect = lower value
# [9] = biological target: Phenylethanolamine N-methyltransferase (Homo sapiens) (UniProt P11086); experiment: as above; settings: MTase-Glo luminescence, SAH detection, recombinant enzyme; measured here: PNMT max response; stronger effect = lower value
# [10] = biological target: Nuclear receptor subfamily 1 group I member 3 (Homo sapiens) (UniProt Q14994); experiment: Primary qHTS for antagonist of constitutive androstane receptor (CAR) against the NCATS DSHEA and TCM libraries (AID 1794836; active = well fitted curve in the direction sought with a large enough effect; an effect the other way counts as inactive or inconclusive)
# How it was run: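 HepG2 cells stably carrying hCAR and a CYP2B6 luciferase reporter (2,500 cells/well) attached for 5 h, then received compounds with 48 uM CITCO for 24 h at 37C. ONE-Glo luminescence read antagonism; CellTiter-Fluor (405/540 nm) gave viability.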
# [11] = NCATS anti-infectives library activity on HEK293 viability as a counter-qHTS vs the C. elegans viability qHTS (AID 1745854; active = well fitted curve in the direction sought with a large enough effect; an effect the other way counts as inactive or inconclusive; also: % is scaled to controls: 0 for no effect and ±100 for the full control effect)
# How it was run: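 HEK293 cells, 1500 per well, exposed 24 hr at 37C in 5% CO2 to compounds in a 1:5 titration, up to 41.7 uM final. Viability read as CellTiter-Glo luminescence after 10 min at room temperature.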
# [12] = activity change, negative = inhibition: at 57.1 µM (top of the series) unless noted
# [13] = SARS-CoV-2 pseudovirus cell entry assay, luminescence, at 57.1 µM (top of the series)
# Sequence of Rap guanine nucleotide exchange factor 4 (Homo sapiens) (Q8WZA2 whole entry, looked up): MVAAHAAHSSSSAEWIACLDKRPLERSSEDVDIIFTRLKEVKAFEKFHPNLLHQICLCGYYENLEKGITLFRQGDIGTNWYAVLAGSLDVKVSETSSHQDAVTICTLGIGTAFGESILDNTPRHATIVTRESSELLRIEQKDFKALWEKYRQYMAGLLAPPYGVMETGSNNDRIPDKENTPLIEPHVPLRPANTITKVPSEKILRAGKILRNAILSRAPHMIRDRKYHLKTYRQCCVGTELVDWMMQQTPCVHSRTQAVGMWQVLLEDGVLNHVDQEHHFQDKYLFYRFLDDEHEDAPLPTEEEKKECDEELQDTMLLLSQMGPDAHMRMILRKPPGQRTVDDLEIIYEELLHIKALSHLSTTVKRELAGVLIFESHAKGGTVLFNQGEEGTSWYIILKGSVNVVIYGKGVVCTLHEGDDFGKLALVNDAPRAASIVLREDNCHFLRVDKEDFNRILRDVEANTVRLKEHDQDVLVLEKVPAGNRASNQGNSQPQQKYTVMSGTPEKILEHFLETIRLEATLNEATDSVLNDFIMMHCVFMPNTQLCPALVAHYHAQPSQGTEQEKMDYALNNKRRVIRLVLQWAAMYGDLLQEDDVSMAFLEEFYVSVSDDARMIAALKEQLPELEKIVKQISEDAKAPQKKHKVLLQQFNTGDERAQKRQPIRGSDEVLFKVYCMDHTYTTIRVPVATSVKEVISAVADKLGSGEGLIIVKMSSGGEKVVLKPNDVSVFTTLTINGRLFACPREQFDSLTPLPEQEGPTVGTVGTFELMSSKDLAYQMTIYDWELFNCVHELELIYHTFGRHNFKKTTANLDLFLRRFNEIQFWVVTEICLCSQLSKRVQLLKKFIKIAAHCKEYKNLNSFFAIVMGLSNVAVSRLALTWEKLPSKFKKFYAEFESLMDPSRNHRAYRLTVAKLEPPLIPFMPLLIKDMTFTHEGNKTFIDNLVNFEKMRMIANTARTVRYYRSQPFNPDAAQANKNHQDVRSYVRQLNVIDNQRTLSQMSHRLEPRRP
# Sequence of Phenylethanolamine N-methyltransferase (Homo sapiens) (P11086 whole entry, looked up): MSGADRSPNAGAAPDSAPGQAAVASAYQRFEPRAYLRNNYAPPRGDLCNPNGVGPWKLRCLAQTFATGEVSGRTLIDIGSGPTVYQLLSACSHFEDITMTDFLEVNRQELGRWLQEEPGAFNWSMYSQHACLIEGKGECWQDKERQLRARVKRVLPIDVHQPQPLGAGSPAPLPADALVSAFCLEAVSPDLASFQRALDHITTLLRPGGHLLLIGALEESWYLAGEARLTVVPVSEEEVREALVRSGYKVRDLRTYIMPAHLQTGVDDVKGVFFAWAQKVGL
# Sequence of Papain (Carica papaya) (P00784 whole entry, looked up): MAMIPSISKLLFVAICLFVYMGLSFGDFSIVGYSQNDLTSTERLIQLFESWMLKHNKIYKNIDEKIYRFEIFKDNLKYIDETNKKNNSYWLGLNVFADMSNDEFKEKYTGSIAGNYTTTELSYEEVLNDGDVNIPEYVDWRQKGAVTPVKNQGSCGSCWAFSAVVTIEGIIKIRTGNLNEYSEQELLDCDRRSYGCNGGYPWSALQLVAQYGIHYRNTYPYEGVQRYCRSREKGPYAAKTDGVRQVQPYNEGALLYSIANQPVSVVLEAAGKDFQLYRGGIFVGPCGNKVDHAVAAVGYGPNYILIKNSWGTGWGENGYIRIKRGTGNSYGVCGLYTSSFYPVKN
# Sequence of Catechol O-methyltransferase (Homo sapiens) (P21964 whole entry, looked up): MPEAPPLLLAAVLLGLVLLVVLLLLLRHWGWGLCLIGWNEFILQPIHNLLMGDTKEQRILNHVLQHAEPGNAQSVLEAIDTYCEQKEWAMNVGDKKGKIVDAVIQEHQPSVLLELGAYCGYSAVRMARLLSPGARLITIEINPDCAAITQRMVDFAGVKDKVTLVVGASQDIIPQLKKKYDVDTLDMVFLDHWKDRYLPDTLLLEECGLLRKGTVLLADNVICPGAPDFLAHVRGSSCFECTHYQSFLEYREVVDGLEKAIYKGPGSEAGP
# Sequence of Nicotinamide N-methyltransferase (Homo sapiens) (P40261 whole entry, looked up): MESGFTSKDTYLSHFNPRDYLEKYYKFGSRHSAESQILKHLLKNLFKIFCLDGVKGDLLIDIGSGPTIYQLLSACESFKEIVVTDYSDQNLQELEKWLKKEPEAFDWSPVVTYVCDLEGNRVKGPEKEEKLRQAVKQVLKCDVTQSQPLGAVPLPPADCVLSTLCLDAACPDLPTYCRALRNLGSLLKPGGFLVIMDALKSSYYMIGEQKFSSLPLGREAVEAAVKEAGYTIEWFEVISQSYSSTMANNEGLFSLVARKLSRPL
# Sequence of Nuclear receptor subfamily 1 group I member 3 (Homo sapiens) (Q14994 whole entry, looked up): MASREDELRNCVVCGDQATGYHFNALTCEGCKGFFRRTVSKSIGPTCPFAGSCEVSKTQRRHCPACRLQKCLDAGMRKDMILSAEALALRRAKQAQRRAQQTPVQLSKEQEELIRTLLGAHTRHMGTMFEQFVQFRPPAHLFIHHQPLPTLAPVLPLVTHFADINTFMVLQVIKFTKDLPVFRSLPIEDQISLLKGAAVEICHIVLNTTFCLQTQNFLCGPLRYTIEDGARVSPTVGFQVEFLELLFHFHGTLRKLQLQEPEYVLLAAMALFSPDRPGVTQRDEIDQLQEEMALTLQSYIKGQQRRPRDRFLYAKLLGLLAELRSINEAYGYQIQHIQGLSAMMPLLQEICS
# Sequence of Rap guanine nucleotide exchange factor 3 (Homo sapiens) (O95398 whole entry, looked up): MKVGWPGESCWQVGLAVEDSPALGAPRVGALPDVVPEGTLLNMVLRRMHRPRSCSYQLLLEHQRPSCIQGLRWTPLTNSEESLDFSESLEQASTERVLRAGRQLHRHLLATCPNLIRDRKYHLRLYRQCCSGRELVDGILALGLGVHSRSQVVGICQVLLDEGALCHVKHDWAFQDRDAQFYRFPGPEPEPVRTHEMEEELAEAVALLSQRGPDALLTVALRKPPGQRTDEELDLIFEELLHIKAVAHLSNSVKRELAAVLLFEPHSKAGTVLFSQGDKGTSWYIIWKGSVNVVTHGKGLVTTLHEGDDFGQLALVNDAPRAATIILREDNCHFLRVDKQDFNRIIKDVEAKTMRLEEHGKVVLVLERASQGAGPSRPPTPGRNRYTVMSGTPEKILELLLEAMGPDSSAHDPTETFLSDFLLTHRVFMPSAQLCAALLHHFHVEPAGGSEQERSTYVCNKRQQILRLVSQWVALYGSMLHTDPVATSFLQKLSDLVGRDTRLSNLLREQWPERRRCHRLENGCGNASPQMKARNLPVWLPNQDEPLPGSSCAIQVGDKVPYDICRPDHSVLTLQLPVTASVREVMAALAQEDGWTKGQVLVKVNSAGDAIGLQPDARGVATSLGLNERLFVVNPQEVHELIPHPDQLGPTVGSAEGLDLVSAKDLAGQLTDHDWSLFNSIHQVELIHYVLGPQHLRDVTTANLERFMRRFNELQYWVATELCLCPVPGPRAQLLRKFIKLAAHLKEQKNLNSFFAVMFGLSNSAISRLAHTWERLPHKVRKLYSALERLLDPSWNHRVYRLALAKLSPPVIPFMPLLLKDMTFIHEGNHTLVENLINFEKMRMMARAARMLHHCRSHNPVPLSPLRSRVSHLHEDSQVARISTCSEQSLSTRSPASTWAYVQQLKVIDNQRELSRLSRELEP
compound,measurement,setting,value
Cc1cccc(-c2[nH]ncc2-c2ccc3ncccc3n2)n1,Potency,[1],inactive
same,"activity change, negative = inhibition",[2]; [12],-1.7%
O=C1CCCC2=C1C(c1[nH]ncc1Cl)N=C(Nc1nc3ccccc3o1)N2 (stereo not given),Potency,[1],inactive
same,"activity change, negative = inhibition",[2]; [12],-4.23%
C[C@@H]1CN(c2c(F)c(N)c3c(=O)c(C(=O)O)cn(C4CC4)c3c2F)C[C@H](C)N1,"activity change, negative = inhibition","[2]; SARS-CoV-2 pseudovirus cell entry assay, luminescence, at 27.1 µM (top of the series)",-12.9%
same,"activity change, negative = inhibition",[2]; [13],-5.48%
NC1=NC(=O)N2CC12 (stereo not given),"activity change, negative = inhibition",[2]; [13],-95.3%
same,"activity change, negative = inhibition","[2]; SARS-CoV-2 pseudovirus cell entry assay, luminescence, at 114 µM (top of the series)",-13.1%
CN(C)[C@@H]1C(=O)C(C(N)=O)=C(O)[C@@]2(O)C(=O)C3=C(O)c4c(O)cccc4[C@@](C)(O)[C@H]3[C@H](O)[C@@H]12,outcome,[3],inactive
same,outcome,[4],inactive
same,Potency,[5],inactive
CC(C)NC(C)Cc1ccc(I)cc1 (stereo not given),Potency,Papain (Carica papaya),inactive
same,activity,[6],0.93%
same,"activity change, negative = inhibition",[7],2.72%
same,activity,[8],-9.49%
same,activity,[9],2.34%
CC1=C(C/C=C(\C)CCC[C@H](C)CCC[C@H](C)CCCC(C)C)C(=O)c2ccccc2C1=O,outcome,[10],inactive
CCNC(=O)C[C@@H]1N=C(c2ccc(Cl)cc2)c2cc(OC)ccc2-n2c(C)nnc21,Potency,[11],inactive
O=S(=O)(CC1CS1)c1ccc(Oc2ccccc2)cc1 (stereo not given),Potency,[11],inactive
Cc1nn(Cc2ccccc2Cl)c(C)c1CN(C)CC(O)COc1ccc(Cl)cc1 (stereo not given),Potency,[2]; [12],31.6 µM (active)
